Assay [1] has as its target M-phase phosphoprotein 8 (Homo sapiens) (UniProt Q99549). The assay can be described thus: qHTS Validation Assay for Inhibitors for MPP8 Chromodomain Interactions with Methylated Histone Tails (AID 488949). Note: nearly all actives have a fitted effect of over 55% in size. Note: potency is the fitted concentration of half-maximal effect. In a few lines: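 AlphaScreen read-out: streptavidin donor and nickel chelate acceptor beads (final 10 ug/mL), 30 min in the dark at RT. Complex of 50 nM MPP8 and 50 nM b-H3(1-18)K9me3 peptide had been exposed to compounds for 30 min beforehand.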
For orientation: In qHTS, concentration-response curves come from the screen itself.

Assay [2] has as its target Chromobox protein homolog 1 (Homo sapiens) (UniProt P83916). The assay can be described thus: qHTS Validation Assay for Inhibitors of HP1-beta Chromodomain Interactions with Methylated Histone Tails (AID 488953). Note: nearly all actives have a fitted effect of over 50% in size. Note: potency is the fitted concentration of half-maximal effect. In a few lines: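 AlphaScreen proximity signal from streptavidin donor and nickel chelate acceptor beads (final 10 ug/mL) after 30 min dark incubation. Compounds had 30 min at room temperature with preformed complex of 50 nM HP1-beta and 50 nM b-H3(1-18)K9me3 in PBS pH 7.4 with 0.01% Tween-20.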

In assay [3] the target is Methanococcus maripaludis chaperonin (MmCpn) (UniProt Q6LX38). The assay can be described thus: High-Throughput Screening for Modulators of Cytosolic Chaperonin Activity: MmCpn Primary Screen (AID 488978). The essentials: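 ADP formation read by HTRF Transcreener, 665/590 nm emission after 320 nm excitation. Enzyme: archaeal chaperonin at 50 nM final; substrate ATP 30 uM final; 10 min, 37C, after 5 min compound preincubation at RT.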
Methanococcus maripaludis chaperonin (MmCpn), sequence (Q6LX38 1-543): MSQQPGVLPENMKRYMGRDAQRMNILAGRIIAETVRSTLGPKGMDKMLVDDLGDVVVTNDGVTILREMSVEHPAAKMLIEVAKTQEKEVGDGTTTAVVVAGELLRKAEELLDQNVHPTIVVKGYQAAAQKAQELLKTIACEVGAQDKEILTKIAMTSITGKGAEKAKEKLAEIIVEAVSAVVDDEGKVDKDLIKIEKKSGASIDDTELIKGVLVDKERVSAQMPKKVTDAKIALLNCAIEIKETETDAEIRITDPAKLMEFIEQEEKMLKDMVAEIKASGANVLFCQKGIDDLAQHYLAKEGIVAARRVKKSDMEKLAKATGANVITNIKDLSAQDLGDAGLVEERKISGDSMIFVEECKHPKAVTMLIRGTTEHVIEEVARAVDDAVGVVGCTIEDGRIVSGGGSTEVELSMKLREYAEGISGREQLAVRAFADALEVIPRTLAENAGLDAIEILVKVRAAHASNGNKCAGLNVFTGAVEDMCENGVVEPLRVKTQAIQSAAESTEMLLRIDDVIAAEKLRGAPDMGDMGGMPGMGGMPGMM

Assay [4] has as its target Transient receptor potential cation channel subfamily V member 1 (Homo sapiens) (UniProt Q8NER1). The assay can be described thus: HTS Assay for Compounds that Act as Enhancers of the Vanilloid Receptor 1 (AID 488979). In a few lines: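 TRPV1 cells loaded with Fluo-8 calcium dye; compound added and Ca2+ signal (ex 480/em 520 nm) followed 3 min, then capsaicin at EC20 added and read 2 more min to detect enhancement.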

Assay [5] has as its target Thyrotropin receptor (Homo sapiens) (UniProt P16473). The assay can be described thus: qHTS Assay for Antagonists of the Thyroid Stimulating Hormone Receptor (AID 488980). Note: series mostly up to about 58 µM. In a few lines: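 TSHR-HEK293 cells; 70 uM RO 20-1724 PDE inhibitor; compound + EC80 TSH (4 nM final); anti-cAMP cryptate antibody/cAMP-d2 in lysis buffer, 30 min RT; HTRF 665/620 nm read.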
The target in assay [6] is D(1A) dopamine receptor (Homo sapiens) (UniProt P21728). The assay can be described thus: HTS Assay for Allosteric Agonists of the Human D1 Dopamine Receptor: Primary Screen for Agonists (AID 488981). Note: potency is the fitted concentration of half-maximal effect. The essentials: (§1)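 Tetracycline-induced HEK293 Trex D1 cells with forced coupling to calcium, loaded with no-wash calcium dye; kinetic fluorescence read 180 s after compound addition for agonism, then a further 180 s after an EC20 dopamine challenge for potentiation.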
D(1A) dopamine receptor (Homo sapiens), sequence (P21728 whole entry, looked up): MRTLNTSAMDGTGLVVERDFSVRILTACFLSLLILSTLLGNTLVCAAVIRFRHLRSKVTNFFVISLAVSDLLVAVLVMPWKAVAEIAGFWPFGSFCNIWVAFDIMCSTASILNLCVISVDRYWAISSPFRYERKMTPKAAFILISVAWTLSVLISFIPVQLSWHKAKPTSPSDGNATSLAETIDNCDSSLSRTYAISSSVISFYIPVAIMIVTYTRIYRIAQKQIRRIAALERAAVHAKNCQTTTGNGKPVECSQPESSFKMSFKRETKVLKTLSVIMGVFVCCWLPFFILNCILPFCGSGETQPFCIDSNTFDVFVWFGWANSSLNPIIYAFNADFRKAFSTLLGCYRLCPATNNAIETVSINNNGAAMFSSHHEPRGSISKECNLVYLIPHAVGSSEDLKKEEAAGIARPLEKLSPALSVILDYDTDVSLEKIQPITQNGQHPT

The target is the same in assay [7]. The assay can be described thus: HTS Assay for Allosteric Agonists of the Human D1 Dopamine Receptor: Primary Screen for Potentiators (AID 488982). In a few lines:
as §1

Assay [8] in a line: Validation screen for small molecules that induce genotoxicity in human embryonic kidney (HEK293T) cells expressing luciferase-tagged ELG1 (AID 493106). In a few lines:
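ELG1-luciferase reporter readout (ONE-Glo, 30 min, room temperature) after 16 hr compound treatment at 37 °C of HEK293T cells at 2,000 per well. Rising luminescence flags genotoxic stress.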

For assay [9], the target named is ATP-dependent 6-phosphofructokinase (Trypanosoma brucei brucei) (UniProt O15648). The assay can be described thus: qHTS Assay to Find Inhibitors of T. brucei phosphofructokinase: hit validation (AID 492961).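 Note: luminescence reports ADP formed as PFK phosphorylates fructose-6-phosphate with ATP; series mostly up to about 51 µM.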 The essentials: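 Inhibition of parasite PFK is measured as reduced ADP formation, quantified via luciferase after ATP depletion. Assay used 0.1 mM ATP, 0.5 mM F6P, 1.25 nM enzyme, 45 min incubation.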
ATP-dependent 6-phosphofructokinase (Trypanosoma brucei brucei), sequence (O15648 whole entry, looked up): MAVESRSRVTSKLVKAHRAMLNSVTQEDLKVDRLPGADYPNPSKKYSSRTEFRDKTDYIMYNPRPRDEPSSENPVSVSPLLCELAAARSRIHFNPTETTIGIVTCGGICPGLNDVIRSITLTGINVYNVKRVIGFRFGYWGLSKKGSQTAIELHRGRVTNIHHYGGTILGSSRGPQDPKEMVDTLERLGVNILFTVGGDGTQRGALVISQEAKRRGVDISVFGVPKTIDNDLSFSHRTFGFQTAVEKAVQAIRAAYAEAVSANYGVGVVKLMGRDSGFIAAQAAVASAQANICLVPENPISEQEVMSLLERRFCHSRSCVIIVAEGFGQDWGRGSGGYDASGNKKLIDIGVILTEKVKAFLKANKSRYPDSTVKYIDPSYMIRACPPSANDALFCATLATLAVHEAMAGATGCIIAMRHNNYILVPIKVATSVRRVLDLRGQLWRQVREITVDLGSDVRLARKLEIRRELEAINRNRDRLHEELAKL

In assay [10] the target is Tyrosyl-DNA phosphodiesterase 1 (Homo sapiens) (UniProt Q9NUW8). The assay can be described thus: Confirmation Assay for Inhibitors of Tyrosyl-DNA Phosphodiesterase (TDP1) (AID 489007). Note: potency is the fitted concentration of half-maximal effect; nearly all actives have a fitted effect of over 40% in size. Conditions: recombinant human TDP1 enzymatic activity, dose-response. From the text: Human tyrosyl-DNA phosphodiesterase I (Tdp1) is a rational anticancer target because this enzyme is involved in the repair of DNA lesions created by the trapping of human DNA topoisomerase I (Top1) following treatment by anticancer agents such as camptothecins. Recombinant Tdp1 was expressed and purified from E. coli in the laboratory (Anthony et al, Nucleic Acids Research, 2007, Vol. 35, 4474-4484). A Tdp1 DNA substrate bearing a 5' biotin and a 3' phospho-tyrosine was obtained by custom synthesis. This oligonucleotidic DNA substrate was subsequently coupled to a fluorescein isothiocyanate (FITC) group via the free amino group present on the phospho-tyrosine. Tdp1 was screened against the NCGC small molecule library using the AlphaScreen (AS) detection method in which a streptavidin donor AS bead is bound at the 5' end and an anti-FITC AS acceptor bead is bound at the 3' end of the DNA oligonucleotidic substrate. In the presence of Tdp1, the enzyme cleaves the tyrosine-FITC group, leaving a 3' end phosphate on the DNA substrate. This cleavage reaction results in a loss of signal in AS.
Tyrosyl-DNA phosphodiesterase 1 (Homo sapiens), sequence (Q9NUW8 whole entry, looked up): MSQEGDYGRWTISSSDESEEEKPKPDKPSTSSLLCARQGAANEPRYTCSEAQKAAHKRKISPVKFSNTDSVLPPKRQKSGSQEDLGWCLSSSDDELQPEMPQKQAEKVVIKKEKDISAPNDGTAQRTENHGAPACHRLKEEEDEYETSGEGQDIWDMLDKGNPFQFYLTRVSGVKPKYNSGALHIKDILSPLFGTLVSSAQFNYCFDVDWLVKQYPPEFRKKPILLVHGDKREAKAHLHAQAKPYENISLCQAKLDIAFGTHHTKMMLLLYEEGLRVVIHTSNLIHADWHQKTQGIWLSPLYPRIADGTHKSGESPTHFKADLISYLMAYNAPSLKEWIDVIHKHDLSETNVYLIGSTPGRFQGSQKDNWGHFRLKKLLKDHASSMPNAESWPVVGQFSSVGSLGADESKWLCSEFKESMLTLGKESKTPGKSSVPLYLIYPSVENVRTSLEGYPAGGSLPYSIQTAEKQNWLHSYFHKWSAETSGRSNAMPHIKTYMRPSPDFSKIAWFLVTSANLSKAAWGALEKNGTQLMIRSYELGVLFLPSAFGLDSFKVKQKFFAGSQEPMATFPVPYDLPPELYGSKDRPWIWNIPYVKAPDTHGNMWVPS
This BioAssay is a confirmation of followup compounds from primary TDP1 screen (AID:485290)
NIH Molecular Libraries Probe Production Network [MLPCN] […]
3 ul of Tdp1 enzyme is dispensed to 1536-well Kalypsys black solid bottom plates. […] The detection is then performed on a PerkinElmer Envision reader.

Results filed as inconclusive are left out. Activity calls are given as the source filed them. Calls come from the whole dose curve; as a rule, active = well fitted curve in the direction sought with a large enough effect; inconclusive = small, poorly fitted or top-dose-only effect, or another doubt; inactive = no such curve, though single readings can be large; an effect the other way counts as inactive or inconclusive.

Transient receptor potential cation channel subfamily V member 1 (Homo sapiens), sequence (Q8NER1 whole entry, looked up): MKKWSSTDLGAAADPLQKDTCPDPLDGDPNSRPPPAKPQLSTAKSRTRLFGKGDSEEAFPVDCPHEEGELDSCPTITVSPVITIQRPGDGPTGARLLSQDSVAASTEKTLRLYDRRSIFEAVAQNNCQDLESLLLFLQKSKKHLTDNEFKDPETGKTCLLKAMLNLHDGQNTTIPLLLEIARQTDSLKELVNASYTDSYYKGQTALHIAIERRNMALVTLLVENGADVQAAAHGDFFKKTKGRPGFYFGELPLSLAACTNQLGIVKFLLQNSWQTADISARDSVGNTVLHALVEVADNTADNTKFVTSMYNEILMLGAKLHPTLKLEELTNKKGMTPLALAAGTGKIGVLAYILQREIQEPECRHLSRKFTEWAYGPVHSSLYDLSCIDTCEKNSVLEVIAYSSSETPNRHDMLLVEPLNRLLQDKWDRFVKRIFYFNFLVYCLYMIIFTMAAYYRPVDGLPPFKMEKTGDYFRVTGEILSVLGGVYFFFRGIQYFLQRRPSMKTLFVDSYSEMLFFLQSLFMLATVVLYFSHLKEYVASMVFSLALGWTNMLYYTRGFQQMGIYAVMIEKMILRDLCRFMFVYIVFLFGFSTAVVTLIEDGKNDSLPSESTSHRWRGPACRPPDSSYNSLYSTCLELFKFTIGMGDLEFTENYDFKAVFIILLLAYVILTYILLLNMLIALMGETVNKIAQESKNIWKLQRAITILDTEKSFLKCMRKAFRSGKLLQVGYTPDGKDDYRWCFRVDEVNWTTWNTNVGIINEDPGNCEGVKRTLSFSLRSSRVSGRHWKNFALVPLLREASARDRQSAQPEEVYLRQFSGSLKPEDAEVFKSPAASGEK
M-phase phosphoprotein 8 (Homo sapiens), sequence (Q99549 whole entry, looked up): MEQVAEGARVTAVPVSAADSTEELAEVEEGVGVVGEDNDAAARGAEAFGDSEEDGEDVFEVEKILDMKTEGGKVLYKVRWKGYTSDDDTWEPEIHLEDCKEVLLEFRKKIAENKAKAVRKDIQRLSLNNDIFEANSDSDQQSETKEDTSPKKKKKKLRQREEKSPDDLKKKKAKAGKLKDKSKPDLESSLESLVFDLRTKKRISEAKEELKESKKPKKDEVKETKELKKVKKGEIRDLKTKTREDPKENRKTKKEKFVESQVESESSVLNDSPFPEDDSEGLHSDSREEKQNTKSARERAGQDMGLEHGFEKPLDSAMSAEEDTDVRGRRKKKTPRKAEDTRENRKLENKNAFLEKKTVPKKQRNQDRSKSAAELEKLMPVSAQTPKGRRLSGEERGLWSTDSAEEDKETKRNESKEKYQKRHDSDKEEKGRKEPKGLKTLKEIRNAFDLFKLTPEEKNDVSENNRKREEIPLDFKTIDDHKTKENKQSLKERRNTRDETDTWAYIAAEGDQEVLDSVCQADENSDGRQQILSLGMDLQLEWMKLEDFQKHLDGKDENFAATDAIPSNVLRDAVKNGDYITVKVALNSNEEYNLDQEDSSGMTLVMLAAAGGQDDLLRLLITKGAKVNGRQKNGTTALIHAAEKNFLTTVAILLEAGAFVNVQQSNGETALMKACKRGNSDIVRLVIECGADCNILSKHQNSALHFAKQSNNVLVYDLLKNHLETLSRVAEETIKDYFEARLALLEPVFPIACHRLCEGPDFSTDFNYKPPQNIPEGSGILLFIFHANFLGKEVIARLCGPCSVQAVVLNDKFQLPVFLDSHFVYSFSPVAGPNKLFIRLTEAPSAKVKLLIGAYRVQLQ
Thyrotropin receptor (Homo sapiens), sequence (P16473 whole entry, looked up): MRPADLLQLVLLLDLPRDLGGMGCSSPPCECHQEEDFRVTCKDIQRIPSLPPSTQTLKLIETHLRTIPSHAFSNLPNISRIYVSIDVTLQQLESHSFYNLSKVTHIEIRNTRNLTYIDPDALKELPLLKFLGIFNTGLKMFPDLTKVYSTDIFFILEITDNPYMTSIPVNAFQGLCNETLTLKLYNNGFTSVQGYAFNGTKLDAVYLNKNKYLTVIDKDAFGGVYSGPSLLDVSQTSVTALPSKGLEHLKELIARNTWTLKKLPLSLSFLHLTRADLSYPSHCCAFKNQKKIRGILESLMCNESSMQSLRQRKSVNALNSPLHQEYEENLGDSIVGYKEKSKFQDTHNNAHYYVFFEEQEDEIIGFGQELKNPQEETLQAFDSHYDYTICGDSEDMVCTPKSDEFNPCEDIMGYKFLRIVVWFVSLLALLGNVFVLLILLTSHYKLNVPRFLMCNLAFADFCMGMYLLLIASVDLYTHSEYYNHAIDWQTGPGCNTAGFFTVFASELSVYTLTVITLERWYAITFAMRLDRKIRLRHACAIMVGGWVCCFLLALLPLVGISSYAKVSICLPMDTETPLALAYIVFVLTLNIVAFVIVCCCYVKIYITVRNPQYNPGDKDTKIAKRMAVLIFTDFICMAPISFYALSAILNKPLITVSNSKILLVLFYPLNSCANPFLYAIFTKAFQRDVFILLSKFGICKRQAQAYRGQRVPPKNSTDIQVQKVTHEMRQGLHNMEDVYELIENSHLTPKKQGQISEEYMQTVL
Chromobox protein homolog 1 (Homo sapiens), sequence (P83916 whole entry, looked up): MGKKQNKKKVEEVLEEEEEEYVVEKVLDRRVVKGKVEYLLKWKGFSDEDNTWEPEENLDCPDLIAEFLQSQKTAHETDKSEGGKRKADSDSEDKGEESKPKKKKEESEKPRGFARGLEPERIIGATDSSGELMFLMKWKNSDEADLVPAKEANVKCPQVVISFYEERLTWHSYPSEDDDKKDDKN

On to `CN(C)C(=O)Oc1ccc[n+](C)c1`, for which the Potency result in assay [1] was “inactive”. The Potency in [2] is 0.0067 µM (active).
For `CN1C(=O)CCS(=O)(=O)C1c1ccc(Cl)cc1` (stereo not given), the Potency entry in assay [1], in assay [2] and in [6] was “inactive” each time. For the same compound, the call in [3], in assay [4], in assay [5], in assay [7] and in assay [8] was inactive.
Consider `Nc1nc(N)nc(NC2CC2)n1`, for which the outcome in assay [9] was inactive.
With `C=CCN1C[C@H](C)N([C@H](c2ccc(C(=O)N(CC)CC)cc2)c2cccc(OC)c2)C[C@H]1C`, the result in assay [9] was inactive.
For the compound `O=C(CCCN1CCC2(CC1)C(=O)NCN2c1ccccc1)c1ccc(F)cc1`, the Potency entry in assay [1] was “inactive”. Also, the result in assay [3], in assay [5], in assay [7] and in [8] was inactive. Moreover, the Potency in assay [6] is 12.6 µM (active).
Consider `CN=C(NC#N)NCCSCc1nc[nH]c1C`, for which the Potency entry in assay [1] is “inactive”.
As to `Cc1nnc2n1-c1ccc(Cl)cc1C(c1ccccc1Cl)=NC2`, the compound was called inactive in assay [9].
Turning to `CN1C(=O)CC(=O)N(c2ccccc2)c2cc(Cl)ccc21`, the call in [9] was inactive.
Consider `O=P1(N(CCCl)CCCl)NCCCO1` (stereo not given), for which the Potency entry in assay [1] and in assay [6] was “inactive” each time. The Potency in assay [2] is 0.006 µM (active). Further, the outcome in assay [3], in assay [4], in assay [5], in assay [7] and in assay [8] was inactive.
For the compound `CCC1(c2ccc(N)cc2)CCC(=O)NC1=O` (stereo not given), the Potency result in assay [1], in [2] and in assay [6] was “inactive” throughout. For the same compound, the outcome in assay [3], in assay [4], in [7] and in assay [8] was inactive.
In the case of `CC(C)c1cccc(C(C)C)c1O`, the Potency result in assay [1], in [2] and in assay [6] was “inactive” in each case. Also, the compound was classed as inactive in [3], in assay [4], in assay [5], in [7] and in [8].
On to `O=C1c2ccccc2C(=O)C1C(=O)C(c1ccccc1)c1ccccc1`, for which the compound was called inactive in [9].
Regarding `COC1CC(=C(c2cccs2)c2cccs2)C[N+](C)(C)C1` (stereo not given), in assay [9], the compound was classed as inactive.
Turning to `CN1C(=O)C(O)N=C(c2ccccc2)c2cc(Cl)ccc21` (stereo not given), in assay [9], the compound was classed as inactive.
On to `NC(=O)c1cc([N+](=O)[O-])cc([N+](=O)[O-])c1`, for which, in assay [9], the call was inactive.
As for `C[C@]12CCC(=O)C=C1CC[C@@H]1[C@@H]2CC[C@]2(C)C(=O)CC[C@@H]12`, the Potency entry in [1] is “inactive”. For the same compound, the result in assay [4], in assay [5] and in assay [9] was inactive.
In the case of `COP(=S)(OC)Oc1ccc(SC)c(C)c1`, in assay [9], the outcome was inactive.
With `O=C(O)CCCc1ccc(N(CCCl)CCCl)cc1`, the Potency entry in [1], in [2] and in [6] was “inactive” in each case. Also, the call in [3], in assay [4], in assay [5], in assay [7] and in assay [8] was inactive.
Regarding `CCCCC/C=C\C/C=C\C/C=C\C/C=C\CCCC(=O)NCC(=O)O`, the Potency entry in [1] and in [6] was “inactive” each time. The Potency in [2] was 44.7 µM (active); in assay [10], 28.2 µM (active). Moreover, the compound was classed as inactive in assay [3], in [4], in assay [7] and in [8].
As for `Clc1ccc(C(c2ccc(Cl)cc2)C(Cl)(Cl)Cl)cc1`, the result in [9] was inactive.
On to `COc1cccc([C@@]2(O)CCCC[C@@H]2CN(C)C)c1`, for which the outcome in assay [9] was inactive.
For `CC(C)N(CCC(C(N)=O)(c1ccccc1)c1ccccn1)C(C)C` (stereo not given), the Potency result in [1], in [2] and in assay [6] was “inactive” each time. Moreover, the call in assay [3], in [4], in [5], in [7] and in assay [8] was inactive.
Regarding `COc1ccc2c(c1OC)C(=O)O[C@H]2[C@@H]1c2cc3c(cc2CCN1C)OCO3`, the Potency entry in assay [1], in assay [2] and in assay [6] was “inactive” each time. The compound was classed as inactive in [3], in assay [5], in [7] and in assay [8].
Regarding `CC(NC(C)(C)C)C(=O)c1cccc(Cl)c1` (stereo not given), the Potency result in assay [1], in assay [2] and in [6] was “inactive” in each case. Besides, the compound was called inactive in assay [3], in [4] and in [8].
Turning to `NCCc1ccc(O)cc1`, the Potency result in [1], in [2] and in [6] was “inactive” each time. The compound was called inactive in assay [3], in [4], in [5], in assay [7] and in assay [8].
On to `C=C(C)[C@H]1CN[C@H](C(=O)O)[C@H]1CC(=O)O`, for which the Potency result in [1], in assay [2] and in assay [6] was “inactive” in each case. Further, the outcome in [3], in [4], in assay [5], in assay [7], in [9] and in assay [8] was inactive.
On to `O=C1Nc2ccc(Cl)cc2C(c2ccccc2)=NC1O` (stereo not given), for which the result in assay [9] was inactive.
In the case of `CC(C)C[C@H]1C(=O)N2CCC[C@H]2[C@]2(O)O[C@](NC(=O)[C@@H]3C=C4c5cccc6[nH]c(Br)c(c56)C[C@H]4N(C)C3)(C(C)C)C(=O)N12`, the outcome in assay [7] and in [8] was inactive.
As for `CC(=O)N1CCN(c2ccc(OC[C@H]3CO[C@](Cn4ccnc4)(c4ccc(Cl)cc4Cl)O3)cc2)CC1`, the Potency in assay [1] and in assay [2] was 39.8 µM (active) throughout. The compound was called inactive in [8].
On to `O=c1[nH]oc2c1CCNC2`, for which the Potency result in assay [1], in assay [2] and in [6] was “inactive” each time. Also, the compound was classed as inactive in assay [3], in assay [4], in [5], in assay [7] and in assay [8].
Take `Cc1nnc(SCC2=C(C(=O)O)N3C(=O)[C@@H](NC(=O)Cn4cnnn4)[C@H]3SC2)s1`: in [1], the Potency result was “inactive”.
As for `CC[N+](CC)(CC)CCOc1cccc(OCC[N+](CC)(CC)CC)c1OCC[N+](CC)(CC)CC`, the Potency in assay [1] is 13.4 µM (active).
For `Cc1ncsc1CCCl`, the Potency result in assay [1], in [2] and in assay [6] was “inactive” throughout. Besides, the result in [3], in assay [9] and in assay [8] was inactive.
Consider `CC(C)(C)NCC(O)c1ccccc1Cl` (stereo not given), for which the Potency entry in assay [1], in assay [2] and in assay [6] was “inactive” throughout. Moreover, the result in [3], in assay [4], in [5], in assay [7], in [9] and in assay [8] was inactive.
